Screening results as filed in PubChem.
RGS4-Gao reg: human RGS4-Galphao interaction regulation | P09471 | Multiplexed bead flow cytometry, RGS4-Galphao binding; actives lie on both sides | binding response (% of control), % at 10 µM | 220,000 compounds, 0.33% hits | AID 1415; in the data active = binding response below about 49% or above about 150%; inactive = in between;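 note: fluorescent Galphao activated with aluminum fluoride binding bead-coupled RGS4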
RGS16-Gao HTS: RGS16-Galphao interaction regulator (human); O15492+P09471; bead-based flow cytometry RGS16-Galphao binding, fluorescence; actives lie on both sides; binding response (% of control), % at 10 µM; 220,000 compounds, 0.38% hits;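 note: Galphao activated by GDP with aluminum fluoride before binding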
Target sequence (O15492 whole entry, looked up): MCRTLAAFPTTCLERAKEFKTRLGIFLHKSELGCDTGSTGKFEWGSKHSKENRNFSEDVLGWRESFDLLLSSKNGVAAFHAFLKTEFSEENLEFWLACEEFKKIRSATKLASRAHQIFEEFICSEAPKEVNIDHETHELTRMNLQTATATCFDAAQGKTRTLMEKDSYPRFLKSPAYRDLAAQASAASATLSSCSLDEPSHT
Target sequence (P09471 whole entry, looked up): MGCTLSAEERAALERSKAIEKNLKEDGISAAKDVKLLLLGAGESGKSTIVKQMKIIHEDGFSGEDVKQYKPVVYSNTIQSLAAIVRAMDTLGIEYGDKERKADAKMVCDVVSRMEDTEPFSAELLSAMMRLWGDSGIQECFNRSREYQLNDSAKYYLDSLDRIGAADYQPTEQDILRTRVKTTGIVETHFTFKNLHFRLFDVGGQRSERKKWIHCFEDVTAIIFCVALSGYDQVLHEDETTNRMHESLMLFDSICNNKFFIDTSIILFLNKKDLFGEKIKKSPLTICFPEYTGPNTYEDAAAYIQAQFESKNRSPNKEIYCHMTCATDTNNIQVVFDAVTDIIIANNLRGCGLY
GSH fluor: GSH bead compound fluorescence profile | GSH beads flow cytometry, compound fluorescence 488/530 nm; hits give high values | fluorescence (KMESF) at 10 µM | 190,000 compounds, 0.25% hits; in the data active = fluorescence above about 89;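 note: glutathione beads carrying GST-tagged Bcl family fusion proteins plus one bare bead set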
Avidin bead fluor: compound fluoresces at 488/530 nm on avidin beads; compound fluorescence 488/530 nm, flow cytometry; hits give high values; fluorescence (KMESF) at 10 µM; 220,000 compounds, 0.38% hits; in the data active = fluorescence above about 47
RGS8-Gao: modulates binding of RGS8 to human Galphao | response (percent of control binding), % at 10 µM | P09471 | 220,000 compounds, 0.34% hits | multiplexed bead flow cytometry; actives lie on both sides; in the data active = response below about 60% or above about 140%; inactive = in between;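 note: Galphao activated as the GDP aluminium fluoride complex binding bead-coupled RGS8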
RGS7-Gao: regulators of human RGS7-Galphao interaction. Multiplexed bead flow cytometry, RGS7-Galphao binding; actives lie on both sides. binding response (% of control), % at 10 µM. 220,000 compounds, 0.35% hits. AID 1439; in the data active = binding response below about 49% or above about 150%;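 note: fluorescent Galphao held in activated GDP-AlF4 state binding bead-coupled RGS7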
RGS4-Gao HTS: regulators of human RGS4-Galphao interaction | multiplexed bead flow cytometry, RGS–Galpha-o binding | 1,600 compounds, 99% hits | shares compounds with RGS16-Gao HTS | RGS4–Galpha-o binding response, % at 10 µM;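 note: fluorescently labeled Galpha-o bound to GDP with aluminium fluoride binding biotinylated RGS beads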
Avidin counter: biotin-avidin bead binding disruption counter-screen; inhibition, % at 10 µM; shares compounds with RGS16-Gao HTS; streptavidin beads, fluorescein-biotin binding, flow cytometry; 1,700 tested, under 10 active; AID 1783;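 active = inhibition above 50%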;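 note: median green fluorescence of gated singlet beads compared with DMSO control wells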
RGS8-Gao confirm: RGS8-Galphao interaction regulation, single point confirmation; shares compounds with RGS16-Gao HTS; bead-based flow cytometry RGS8-Galphao binding, fluorescence; actives lie on both sides; binding response (% of control), % at 10 µM; 1,700 compounds, 3% hits; AID 1836; in the data active = binding response below about 72% or above about 130%; inactive = in between;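 note: Galphao activated as GDP AlF4 complex before binding bead RGS8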
RGS7-Gao single: confirmation of regulators of human RGS7-Galphao interaction. shares compounds with RGS16-Gao HTS. bead-based flow cytometry RGS7-Galphao binding; actives lie on both sides. response (percent of control binding), % at 10 µM. 1,700 compounds, 7.8% hits. AID 1837; in the data active = response below about 75% or above about 130%; inactive = in between;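 note: fluorescent Galphao activated with GDP and aluminum fluoride binding bead-coupled RGS7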
RGS16-Gao single: RGS16-Galphao interaction regulation, single point confirmation. AID 1838. 1,700 compounds, 4% hits. bead-based flow cytometry, RGS16-Galphao binding; actives lie on both sides. response (% of control binding), % at 10 µM. shares compounds with RGS16-Gao HTS; in the data active = response below about 74% or above about 130%; inactive = in between;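 note: Galphao activated as the GDP aluminium fluoride complex binding bead-coupled RGS16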
RGS4-Gao single: RGS4-Galphao interaction regulation, single point confirmation; RGS4-Galphao binding, multiplexed bead flow cytometry; actives lie on both sides; AID 1840; binding response (% of control), % at 10 µM; 1,700 compounds, 4% hits; shares compounds with RGS16-Gao HTS; in the data active = binding response below about 74% or above about 130%; inactive = in between
RGS19-Gao conf: RGS19-Galphao interaction regulation, single point confirmation. shares compounds with RGS16-Gao HTS. bead-based flow cytometry RGS19-Galphao binding; actives lie on both sides. response (percent of control binding), % at 10 µM. 1,700 compounds, 5% hits. AID 1841; in the data active = response below about 50% or above about 160%; inactive = in between
Large screens that a line does not name were inactive (follow-up assays come after a bar, where shown); [ ] = remark or other dose. Shown are actives, neighbours in structure and some others; about 1.2% of the full set was active somewhere. Unless noted, the rule behind the calls is not given here.

CCOc1c(O)ccc(C2NC(=O)N(C)C(C)=C2C(=O)OC)c1[N+](=O)[O-] (stereo not drawn)	Avidin bead fluor 168, RGS7-Gao 435.6[activator] | RGS4-Gao HTS 130.4 | Avidin counter inactive | RGS8-Gao confirm inactive | RGS7-Gao single inactive | RGS16-Gao single inactive | RGS4-Gao single inactive | RGS19-Gao conf inactive
O=c1cc(C(F)(F)C(F)F)oc2ccccc12	none (no result: RGS4-Gao reg, RGS16-Gao HTS, Avidin bead fluor, RGS8-Gao, RGS7-Gao) | Avidin counter inactive | RGS8-Gao confirm inactive | RGS7-Gao single inactive | RGS16-Gao single inactive | RGS4-Gao single inactive | RGS19-Gao conf inactive
Cc1cc(C)n(C(=O)c2ccc([N+](=O)[O-])c(Cl)c2)n1	none
O=C(/C=C/c1ccc(N2CCC(c3ccccc3)=N2)cc1)c1ccccc1	GSH fluor 172, RGS7-Gao 153[activator] | RGS4-Gao HTS 113
Cc1nnc(NC(=O)CSc2nnc(C)n2Cc2ccccc2)s1	none
Cc1cc(C)nc(/N=C2\NC(=O)CC3C(=O)NCCN23)n1 (stereo not drawn)	RGS4-Gao reg 20.6, RGS16-Gao HTS 10.5, RGS8-Gao 13.1, RGS7-Gao 12.4 | Avidin counter inactive | RGS8-Gao confirm inactive | RGS7-Gao single inactive | RGS16-Gao single inactive | RGS4-Gao single inactive | RGS19-Gao conf inactive
O=C(NCCc1c[nH]c2ccccc12)c1c(Cl)nc2sccn12	RGS4-Gao reg 30.5, RGS16-Gao HTS 2.2, RGS8-Gao 17.3, RGS7-Gao 19.1 | Avidin counter inactive | RGS8-Gao confirm inactive | RGS7-Gao single inactive | RGS16-Gao single inactive | RGS4-Gao single inactive | RGS19-Gao conf inactive
CN1CCN(c2ccc(S(=O)(=O)N3CCCCC3)cc2NC(=O)c2cccc([N+](=O)[O-])c2)CC1	RGS7-Gao inconclusive
O=C(CSc1nc2ccccc2c(=O)n1CCCN1CCOCC1)N1CCN(c2ccccc2)CC1	none
Cc1ccc(S(=O)(=O)N2CCOCC2)cc1NC(=O)COC(=O)CNC(=O)c1ccc(C(C)(C)C)cc1	none
O=C(NNC(=O)c1ccc2c(c1)OCO2)NC12CC3CC(CC(C3)C1)C2	none
O=C(CC(C(=O)N1CCc2ccccc21)n1ccnc1)NCc1ccccc1 (stereo not drawn)	RGS8-Gao 142.7[activator] | RGS4-Gao HTS 114.9 | Avidin counter inactive | RGS8-Gao confirm inactive | RGS7-Gao single inactive | RGS16-Gao single inactive | RGS4-Gao single inactive | RGS19-Gao conf inactive
CC(Sc1nnc(-c2cccnc2)n1-c1ccccc1F)C(=O)N1CCCc2ccccc21 (stereo not drawn)	none
COc1cc2c(-c3ccc(O)cc3)nc3c(c(C)nn3-c3ccccc3)c2cc1OC	RGS4-Gao reg 199.5[activator] | Avidin counter inactive | RGS8-Gao confirm inactive | RGS7-Gao single inactive | RGS16-Gao single inactive | RGS4-Gao single inactive | RGS19-Gao conf inactive
COc1cccc(C(C(=O)NC2CCCC2)N(C(=O)c2ccco2)C2CC2)c1OC (stereo not drawn)	none
COc1ccc(Cn2c(=O)[nH]c3cc(C(=O)NCCCOC(C)C)ccc3c2=O)cc1	none
